# About 4,300 (8.3%) of roughly 52,000 compounds were called active. This excerpt belongs to a sample that is enriched for actives. A number with no mark means an inactive call. Cut-off read from the data, not from the text of the source: active = survival mostly below about 52% (no sharp cut-off); inactive = mostly above about 56%.
# System: DeltatarO mutant
# Test: growth inhibition of S. aureus wild type versus tarO mutant, primary screen, teichoic acid synthesis inhibitors, RN4220, OD600 (AID 463173)
# Details: OD600, 18 h, hits give low values, screened at 18.75 µg/mL (by protocol)
row,SMILES,survival
1,CCc1nnc2c3ccccc3nc(Nc3ccccc3OC)n12,57%
2,COCC(=O)NC1CCN(Cc2nnnn2Cc2ccc3c(c2)OCO3)CC1,87%
3,COc1ccc2c(CNCc3ccc(Cl)cc3)c(C(=O)O)n(Cc3ccccc3C)c2c1,97%
4,CCN(CC)C(=O)c1ccccc1C,48% (active)
5,COc1ccc2[nH]c3c(c2c1)CCN(C(=O)c1cccc(Cl)c1)C3c1ccc(F)cc1 (stereo unspecified),77%
6,CC1(c2ccccc2)CC(C)(C)N(C(=O)c2cccc(Cl)c2)c2ccccc21 (stereo unspecified),8% (active)
7,CCN(c1ccc(OC)cc1)S(=O)(=O)c1ccc2[nH]c(=O)ccc2c1,79%
8,CCN1CCN(c2cc(C)c3cc(NC(=O)c4cccc(Cl)c4)ccc3n2)CC1,23% (active)
9,CC(=O)c1cccc(-n2c(=O)c3c4c(sc3n(CC(=O)Nc3ccccc3F)c2=O)CN(C(C)=O)CC4)c1,123%
10,O=C(Cc1ccccc1)Nc1c(C(=O)c2ccccc2)oc2ccccc12,3% (active)
11,CCOC(=O)c1ccc(NC(=O)C2=C(C)C(=O)OC23CCCCCC3)cc1,81%
12,CCCN1CCN(CC2=C(C(=O)OCC)C(c3cccc(OC)c3OC)NC(=O)N2)CC1 (stereo unspecified),94%
13,NS(=O)(=O)c1ccc(CCNC(=O)c2nc(SCc3ccccc3F)ncc2Cl)cc1,45%
14,COc1ccc(N(C(=O)COc2c(C)cccc2C)S(=O)(=O)c2ccc(Cl)cc2)cc1,73%
15,Cc1ccccc1-c1noc(-c2nnn(-c3ccccc3C)c2N)n1,94%
16,COc1ccccc1/C=C(\C#N)c1nc(-c2cc3ccccc3oc2=O)cs1,56% (active)

row,SMILES,survival
1,Cc1ccc(Cl)cc1NC(=O)CCc1c(C)nc2c3cccnc3nn2c1C,103%
2,O=C(NC(=O)c1ccc(F)cc1)Nc1ccc(-c2cc(C(F)(F)F)nn2-c2ccccc2)cc1,61%
3,CC1CCC(Nc2ncnc3onc(-c4ccc(Cl)cc4)c23)CC1 (stereo unspecified),47% (active)
4,O=C(Cn1ccn(-c2ccc(F)cc2)c(=O)c1=O)Nc1ccccc1C(F)(F)F,50%
5,CCOC(=O)c1c(C)[nH]c(CCC(=O)NCc2cc(Br)ccc2OC)c1C,115%
6,COc1cccc(CN2C(=O)C3(SCC(=O)N3c3ccc(C)c(Cl)c3)c3ccccc32)c1 (stereo unspecified),52% (active)
7,Cc1ccc(N(CC(=O)N2CCN(c3cccc(C)c3C)CC2)S(=O)(=O)c2c(C)nn(C)c2C)cc1,75%
8,O=C(NCc1ccc2c(c1)OCO2)c1ccc2c(c1)N(Cc1cccc(Cl)c1)C(=O)c1ccccc1S2,84%
9,Cc1cccc(C(=O)NCCc2nc3ccccc3n2CCC(C)C)c1,99%
10,Cc1cc(C)c(S(=O)(=O)NCCc2cc3cc(C)c(C)cc3[nH]c2=O)c(C)c1,63%
11,O=C(CSc1nc2c(c(=O)[nH]1)CCC2)Nc1ccccc1C(F)(F)F,72%
12,O=C(NCc1nc2ccccc2n1Cc1ccccc1Cl)c1ccccc1,97%
13,O=C(NCc1ccccc1)C(=O)NCC(c1cccs1)S(=O)(=O)c1cccs1 (stereo unspecified),91%
14,CCOc1ccc(S(=O)(=O)NCCc2csc(-c3ccc(Cl)cc3)n2)cc1,91%
15,Cc1cccc(NC(=O)c2cnc3sc(N4CCCC4)nn3c2=O)c1C,73%
